According to PubChem BioAssay (NCATS):
Inconclusive results are not listed. Calls of active or inactive are those of the source. Calls follow the shape of the dose curve; as a rule, active = well fitted cell-killing curve with a large enough effect; inconclusive = small, poorly fitted or top-dose-only effect; inactive = no such curve, though single readings can be large or run the other way.

Assay: qHTS of pediatric cancer cell lines to identify multiple opportunities for drug repurposing: Primary screen for NB-EBc1 cells (AID 1347095)
Conditions: NB-EBc1 neuroblastoma viability, CellTiter-Glo luminescence, 48 h; series mostly up to 46 µM
Excerpt: Drug repurposing or repositioning has been offered as a strategy for drug development in oncology programs. This approach has special potential for childhood cancers and other rare or orphan diseases, where the expected return on new drug development has been a disincentive to pharmaceuticals. […] In this project we exploit the poly-pharmacology of drugs to discover new indications via phenotypic screening of a panel of 19 well-characterized cell lines derived from solid tumors seen in children and adolescents. The goal is to identify approved drugs with previously unrecognized anticancer properties that has the potential to reveal new mechanisms and biological processes involved in carcinogenesis or drug resistance. We employed a titration-based paradigm (quantitative high-throughput screening or qHTS), where all compounds were tested at multiple concentrations for their effect on cell viability. Concentration-response curves (CRCs) were derived directly from the primary screen, and both potency and efficacy values were used to identify compounds with robust bioactivity profiles. We screened the NIH Chemical Genomics Center (NCGC) Pharmaceutical Collection (NPC) and Mechanism Interrogation Plate (MIPE) small molecule collections of approved and investigational compounds against these cell lines; and measured metabolically active cells after 48 hours of compound treatment as a proxy for cell viability. […] Assay Submitter: Nathalia J. Martinez, National Center for Advancing Translational Sciences, National Institutes of Health, Rockville, MD, USA; email: natalia.martinez@nih.gov Shen, M et al. Quantitative high-throughput phenotypic screening of pediatric cancer cell lines identifies multiple opportunities for drug repurposing. Oncotarget 2017 Dec 19;9(4):4758-4772. PMID 29435139.
The cells were obtained from University of North Carolina (UNC), Pediatric Preclinical Testing Program (PPT), and Coriell Institute (CI). qHTS cell viability assay: Cells were assayed in growth media at a density of 500-1,000 cells/well. Five microliters of cells were dispensed into 1,536-well, white, solid-bottom, TC-treated plates (Greiner Bio One) using a multidrop dispenser and incubated at 37 degrees C, 5% CO2, under a humidified atmosphere for 5 hours. Twenty-three nanoliters of compounds and controls (neutral control DMSO or positive control bortezomib at final concentration of 2.3 µM) were subsequently transferred by Kalypsys pintool. For primary screens, the MIPE collection was tested at 11-point dilutions (final concentrations range from 0.78 nM to 46 µM) and the NPC collection at 8-point dilutions (final concentrations range from 0.59 nM to 46 µM). Compounds tested in follow-up screens were assayed at 11-point dilutions. Cells were incubated for 48 hours, followed by addition of 3 µL of CellTiter-Glo (Promega). After a 15 min incubation at room temperature, samples were analyzed for luminescence intensity using a ViewLux High-throughput CCD imager equipped with clear filters.
Potency is read from the fitted curve at half-maximal effect.

Row | SMILES | Potency
1 | Cc1nc2cnc3ccc(C#Cc4cccnc4)cc3c2n1-c1ccc(C(C)(C)C#N)cc1 | 833 nM (active)
2 | CC(=O)Nc1sc2c(c1-c1nc3ccccc3s1)CNC2 | 2350 nM (active)
3 | C#Cc1cccc(Nc2ncnc3cc(OC)c(OCCCCCCC(=O)NO)cc23)c1 | 148 nM (active)
4 | Clc1cccc(-c2nnnn2Cc2cccnc2)c1Cl | inactive
5 | CS(=O)(=O)N1CCN(Cc2cc3nc(-c4cccc5[nH]ncc45)nc(N4CCOCC4)c3s2)CC1 | 833 nM (active)
6 | Nc1ncnc2c1c(-c1cnc3[nH]ccc3c1)nn2C1CCCC1 | 469 nM (active)
7 | Nc1cc(C(F)(F)F)c(-c2cc(N3CCOCC3)nc(N3CCOCC3)n2)cn1 | 166 nM (active)
8 | COc1c(OCCCN2CCOCC2)ccc2c3n(c(=NC(=O)c4cnc(N)nc4)nc12)CCN3 | 102 nM (active)
9 | COc1ccc(OC)c(-c2nnc3ccc(-c4ccc(OC)c(O[C@@H]5CCOC5)c4)nn23)c1 | inactive
10 | O=C(c1ccc(Nc2nccc(-c3cc4ccccc4s3)n2)cc1)N1CCC(N2CCCC2)CC1 | 23500 nM (active)
11 | CN(C)CC=CC(=O)Nc1cc2c(Nc3ccc(F)c(Cl)c3)ncnc2cc1O[C@H]1CCOC1 | 9350 nM (active)
12 | CC[C@@H]1C(=O)N(C)c2cnc(Nc3ccc(C(=O)NC4CCC(N5CCN(CC6CC6)CC5)CC4)cc3OC)nc2N1C(C)C (stereo not given in full) | 332 nM (active)
13 | Cc1nc2ccc(CN(C)c3ccc(C(=O)N[C@@H](CCC(=O)O)C(=O)O)s3)cc2c(=O)[nH]1 | 42.2 nM (active)
14 | COc1cccc(-c2ccc(NC(=O)C3=C(C(=O)O)CCC3)c(F)c2)c1 | 3720 nM (active)
15 | c1cc(-c2cnn3cc(-c4ccc(OCCN5CCCCC5)cc4)cnc23)ccn1 | 23500 nM (active)
16 | Cc1ccc(C(N)=O)cc1Nc1nccc(-c2cn(C(C)C)c3cnccc23)n1 | 4180 nM (active)
17 | COc1ccc(-n2nc(C(N)=O)c3c2C(=O)N(c2ccc(N4CCCCC4=O)cc2)CC3)cc1 | inactive
18 | O=C(O)c1ccc2cc(-c3ccc(O)c(C45CC6CC(CC(C6)C4)C5)c3)ccc2c1 | 209 nM (active)
19 | CC(=O)SC[C@@H](C)C(=O)N1CCC[C@H]1C(=O)N[C@@H](Cc1ccccc1)C(=O)O | inactive
20 | CNC(=O)c1c(F)cccc1Nc1nc(Nc2cc3c(cc2OC)CCN3C(=O)CN(C)C)nc2[nH]ccc12 | 332 nM (active)

Row | SMILES | Potency
21 | CC=C1NC(=O)[C@H]2CSSCCC=C[C@H](CC(=O)N[C@H](C(C)C)C(=O)N2)OC(=O)[C@H](C(C)C)NC1=O | 29.6 nM (active)
22 | Cc1ccc(S(=O)(=O)Nc2cc(Cl)ccc2C(=O)Nc2nc(-c3ccccc3)cs2)cc1 | 7430 nM (active)
23 | CCn1nnc2c(N3CCOCC3)nc(-c3ccc(NC(=O)Nc4ccc(C(=O)N5CCN(C)CC5)cc4)cc3)nc21 | 743 nM (active)
24 | NC(=O)Nc1cc(-c2cccc(F)c2)sc1C(=O)N[C@H]1CCCNC1 | 296 nM (active)
25 | CCN1CCN(Cc2ccc(-c3cc4c(N[C@H](C)c5ccccc5)ncnc4[nH]3)cc2)CC1 | 46.9 nM (active)
26 | CC(C)(C)c1cc(NC(=O)Nc2ccc(-c3cn4c(n3)sc3cc(OCCN5CCOCC5)ccc34)cc2)no1 | 16600 nM (active)
27 | CC(C)c1cc(C(=O)N2Cc3ccc(CN4CCN(C)CC4)cc3C2)c(O)cc1O | 132 nM (active)
28 | C[C@@H]1COC(Nc2ccc3ncnc(Nc4ccc(OCc5nccs5)c(Cl)c4)c3c2)=N1 | 2640 nM (active)
29 | CCCCOc1c(C(=O)c2c(F)cc(C)cc2F)cnc2n[nH]cc12 | 2350 nM (active)
30 | CCOC(=O)C1=C(C)NC2=C(C(=O)CC(C)(C)C2)C1c1ccc(-c2ccccc2)cc1 (stereo not given) | 5900 nM (active)
31 | O=C(O)CO.[NH2-].[NH2-].[Pt+2] | inactive
32 | Cc1ccc(C(=O)Nc2cccc(C(F)(F)F)c2)cc1-c1ccc2nc(NCCN3CCOCC3)ncc2c1 | 3720 nM (active)
33 | Cc1ccc(C(=O)Nc2ccc(CN3CCN(C)CC3)c(C(F)(F)F)c2)cc1C#Cc1cnc2cccnn12 | 6620 nM (active)
34 | O=C(O)[C@H](Cc1c[nH]c2ccccc12)N1C(=O)c2ccccc2C1=O | inactive
35 | O=C(Nc1ncc(-c2cc(C(F)F)nn2-c2c(Cl)cccc2Cl)s1)C1CC1 | 296 nM (active)
36 | COc1cccc(Nc2c(C(N)=O)cnc3c(C)cc(S(=O)(=O)c4cccc(C(=O)N(C)C)c4)cc23)c1 | inactive
37 | Cc1cc(Nc2cc(CN3CCOCC3)c3nc(C)c(Cc4ccc(Cl)cc4F)n3n2)n[nH]1 | 4180 nM (active)
38 | Nc1ccn([C@@H]2O[C@H](CO)[C@H](O)C2(F)F)c(=O)n1 | 935 nM (active)
39 | COc1cc(OC2CCN(C)CC2)ccc1Nc1ncc2c(n1)n(C1CCCC1)c(=O)n2C | 8330 nM (active)
40 | N#Cc1c(O)c2c(-c3ccc(-c4ccccc4O)cc3)csc2[nH]c1=O | inactive
